NPR1 antag: human Npr1 receptor antagonism; P16066; HEK293 hNpr1 GloSensor cGMP, ANP-stimulated luminescence; Potency, µM (doses to about 46.3 µM), for the others: top-dose activity change, negative = inhibition, most hits filed as inhibitors; 76,000 compounds, 1.6% hits; AID 1347048; calls by dose curve; further: nearly all actives have a fitted effect of over 60% in size
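Compound pre-incubated 30 min at room temperature on GloSensor-loaded HEK293 cells stably carrying hNpr1 and the pGS-40F cGMP biosensor. Stimulation uses hNppA at 0.1 nM final; luminescence is taken at baseline and 20 min post-agonist.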
Luciferase inh: Photinus pyralis luciferase inhibition. Potency, µM (titrated, usually from 115 µM), usual class: inhibitors. 76,000 compounds, 2.5% hits. AID 1347043. purified P. pyralis luciferase, luminescence, biochemical. P08659; further: nearly all actives have a fitted effect of over 65% in size
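Luminescence read by CCD imager after adding enzyme (10nM final) to wells holding compound, titrated in qHTS. Substrates 10uM each D-luciferin and ATP; buffer 50mM Tris acetate pH 7.5, 10mM Mg acetate, Tween-20, BSA.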
NIH3T3 tox: NIH 3T3 cell cytotoxicity | NIH 3T3 viability, CellTiter-Glo ATP luminescence, 48-72 h | Potency, µM (top dose mostly 96.7 µM), for the others: top-dose activity change, negative = cytotoxicity, usual class: inhibitors | 94,000 compounds, 4.3% hits | AID 1345082; further: nearly all actives have a fitted effect of over 55% in size
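Viability of NIH 3T3 cells after 48 or 72 hr compound treatment at 37 °C was assessed by CellTiter-Glo, with luminescence imaged following a 10 min room-temperature step.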
HEK cytotox: cytotoxic compounds in HEK 293 cells; Potency, µM (titrated, usually from 115 µM), for the others: at the highest dose activity change, negative = cytotoxicity, actives largely listed as inhibitors; HEK 293 viability, ATP luminescence (CellTiter-Glo), 48-72 h; 94,000 compounds, 6.6% hits; further: nearly all actives have a fitted effect of over 60% in size
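Pintool-delivered compounds were incubated with HEK 293 cells (250 cells/well) at 37 degree Celsius for 48 or 72 hr. ATP-dependent luminescence (CellTiter-Glo) then reported remaining viable cells.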
Numbers without * were called inactive; i = inactive; ? = inconclusive; . = not tested or not shown; [ ] = dose if it differs, or a comment. Hits are enriched below; roughly 11% of the tested compounds scored in any of these assays. Unless noted, the call rests on the fitted dose curve; in most records, active means well fitted curve in the direction sought with a large enough effect; inconclusive means small, poorly fitted or top-dose-only effect, or another doubt; inactive means no such curve, though single readings can be large; an effect the other way counts as inactive or inconclusive. On the % scale 0 is the no-effect control and ±100 the full control effect; potency means the concentration at half of the fitted maximal effect.

SMILES	NPR1 antag	Luciferase inh	NIH3T3 tox	HEK cytotox
Cc1cccc(C(=O)N2C(C(=O)NCc3ccccc3)COC23CCN(C(=O)CC(C)(C)C)CC3)c1 (stereo not drawn)	4.2%	i	-21.3%	-2.1%
CC1(C)[C@H]2CC[C@@H](CN[S+](=O)([O-])c3ccccc3)[C@@H]1C2	-26.4%[70.6 µM]	i	?	79.4µM*
O=C(NCCn1cccc1-c1nc(-c2ccc3c(c2)OCO3)no1)c1ccc(Cl)s1	-17.0%	?	?	?
CCCc1nnc(C[C@@H]2C[C@@H](C(C)C)[C@H](CN3CCN(c4ncccn4)CC3)C=C2C)o1	2.5%	i	?	39.8µM*
Oc1cccc(-c2cc(-c3cccnc3)c3cncn3c2)c1	-27.1%[70.6 µM]	?	25.1µM*	56.2µM*
CCOc1ccc(NC(=O)c2cc3c(s2)CN(C2CCCC2)C3)cc1	-19.6%	i	?	?
COc1ccc(C(=O)N2CCC3(CC2)NC(=O)N(c2cccc(F)c2)N3)cc1F	-0.4%	i	?	?
O=C(C1CCCC1)N1CCCCCC1c1nnc(-c2ccccc2)o1 (stereo not drawn)	.	.	-33.3%	?
COc1cc(CNCc2ccccc2C)ccc1OCC(O)CN1CCOCC1 (stereo not drawn)	2.2%	i	-21.2%	-18.0%
COc1ccccc1C(=O)N1CCCN(c2cc(-c3ccc(Br)cc3)[nH]n2)CC1	?	i	?	39.8µM*
Cc1ccc(CN2CCC3(Cc4ccccc4CNC3=O)C2)cc1C (stereo not drawn)	.	.	-24.2%	?
Cn1nc(C(=O)N2CCN(c3cc(-c4ccccc4)[nH]n3)CC2)c2ccccc21	5.7%	i	?	?
O=C(C1CCC1)N1CCCC(c2nc(C3CCOCC3)no2)C1 (stereo not drawn)	18.1%	i	-2.6%	-4.0%
Cc1ccc(C(=O)NC2CCN(c3cc(-c4ccc(F)cc4)[nH]n3)C2)cc1 (stereo not drawn)	-14.6%	i	?	?
COc1ccc(C(=O)NCCNC(=O)c2cccc(-c3cc(F)ccc3OC)c2)cc1	.	.	?	39.8µM*
COc1ccc(C(=O)NCCn2cccc2-c2nc(-c3ccccc3)no2)cc1F	-15.6%	i	-19.6%	-1.8%
O=C(NCCn1cccc1-c1nc(-c2ccc3c(c2)OCO3)no1)c1ccc2c(c1)OCO2	-17.2%	10µM*	-7.9%	-7.0%
OC[C@@H]1CN(C2CCC2)C[C@H]1c1nc(-c2ccncc2)no1	2.5%	44.7µM*	-2.8%	-15.5%
Cc1onc(-c2cnn(C)c2NCc2ccc(C#N)cc2)c1C(=O)N(C)c1ccccc1	-3.1%[70.6 µM]	i	44.7µM*	?
O=C1CC(c2noc(-c3ccco3)n2)CN1C1CCCCC1 (stereo not drawn)	-2.4%	i	-17.5%	-26.4%
CCCCOc1ccc(CN2C[C@@H]3C(=O)N(C)C(=O)[C@@H]3C2)cc1	-21.1%	28.2µM*	-7.7%	?
CC(=O)N1CCNc2cc(-c3ccc(Oc4ccccc4)cc3)ncc2C1	-18.9%[70.6 µM]	20µM*	?	70.8µM*
CC(C(=O)NCCc1ccccc1)N1C(=O)COc2ccc(C(=O)COc3ccc(Cl)cc3)cc21 (stereo not drawn)	-3.9%	i	?	44.7µM*
Cc1ccc2c(C)c(C(=O)N3CC[C@H](O)[C@@H](O)C3)oc2c1	2.6%	i	-12.1%	-18.9%
CCOc1cccc(CN2CC(Oc3ccc(-c4noc(COC)n4)cc3)C2)c1	?	i	?	?
SMILES	NPR1 antag	Luciferase inh	NIH3T3 tox	HEK cytotox
CN(C)CCNC(=O)C[C@@H]1CCNC[C@@H]1Cc1cc(-c2ccc(C(C)(C)C)cc2)on1	11.5%[70.6 µM]	i	39.8µM*	31.6µM*
O=C(NCCc1ccc(Cl)cc1)C1CCCN(c2nccc(Nc3ccccc3F)n2)C1 (stereo not drawn)	.	.	25.1µM*	22.4µM*
O=C(Nc1ccccc1)N1CCC2(C1)C(=O)N(CCc1ccccc1)c1ccccc12 (stereo not drawn)	0.0%	i	?	?
CN(C(=O)c1ccc(C(F)(F)F)cc1)C1CCCc2ccccc21 (stereo not drawn)	-2.3%[70.6 µM]	?	50.1µM*	?
CN1CCN(C(=O)c2cc(-c3cccc(C(F)(F)F)c3)nc3c2cnn3C)CC1	.	.	31.6µM*	?
Cn1ncc2c(C(=O)Nc3cccc(F)c3)cc(-c3ccccc3F)nc21	.	.	-20.3%	?
Cc1cccc(NC(=O)N2C[C@@H](Oc3cccnc3)C[C@@H]2C(=O)N2CCOCC2)c1	0.0%	i	3.4%	i
Cc1ccc(OCC(=O)N2CC(Oc3ccc(-c4noc(-c5ccccc5)n4)cc3)C2)cc1	.	.	-29.1%	-2.0%
CCN1c2cc(C(=O)Nc3cc(C)cc(C)c3)ccc2C(=O)N2CCCCC21 (stereo not drawn)	-4.4%	i	?	28.2µM*
COc1ccc(CN2C[C@H]3CN(Cc4ccc(C(F)(F)F)cc4)CCN3C2=O)cc1	?	i	?	?
O=C(c1cnc2n[nH]c(-c3ccccc3)c2n1)N1CCOCC1	-10.8%[70.6 µM]	i	?	?
c1ccc(OCCNc2nc(-c3cccnc3)nc3c2CCNCC3)cc1	?	i	31.6µM*	?
COc1cccc(-c2cc3c(ccn3CC3CCN(C)CC3)c(N3CCOCC3)n2)c1	-0.4%[70.6 µM]	i	25.1µM*	63.1µM*
CCCNC(=O)NC[C@@H]1C=C(C)[C@H](Cc2nc3ccc(OC)cc3[nH]2)C[C@H]1C(C)C	?	i	39.8µM*	?
COC(=O)CN(C)Cc1cn(-c2ccc(C)cc2)nc1-c1cccc(C)c1	-9.1%	i	-20.7%	-21.4%
COc1ccc(CN2CCN(c3ncnc4c3CCC4)CC2CCO)c(C)c1C (stereo not drawn)	-25.0%	i	?	10µM*
CN(CC(=O)N1CCCn2nc(-c3cccc(C(F)(F)F)c3)cc2C1)S(=O)(=O)c1ccc2c(c1)oc(=O)n2C	.	.	?	31.6µM*
CCc1nc2c(c(-c3ccc(Cl)cc3)n1)CN(Cc1ccc(OC)cc1)CC2	1.6%	i	35.5µM*	?
CN1c2cc(C(=O)N3CCN(c4ccccc4Cl)CC3)ccc2C(=O)N2CCCCC21 (stereo not drawn)	0.0%	i	?	39.8µM*
O=C(Nc1cccc(F)c1)N1CCCC2(C1)Nc1cccnc1NC2=NCc1ccccc1 (stereo not drawn)	-4.0%	i	?	?
COc1cccc(-c2cc(C3CCN(C(=O)Nc4ccc(F)cc4)CC3)[nH]n2)c1	1.2%	i	?	?
O=C(NCCNC(=O)c1ccc(-c2cncnc2)cc1)NC1CCCC1	.	.	-4.1%	4.1%
Cn1ncc2c(C(=O)NCc3ccc(F)cc3)cc(-c3ccc(Cl)cc3)nc21	.	.	?	-11.9%
COCc1ccc2c(c1)c(OC(C)(C)C(=O)NCCCn1ccnc1)nn2Cc1ccccc1	-1.0%	i	22.4µM*	-16.8%

Bioassay records from PubChem.
